A selection: hits, their analogues and other compounds. The true share with any hit is near 1.4%.
ASM inhibitor = human S-ASM enzyme inhibition | P17405 | placental ASM, HMU-PC fluorogenic substrate, 60 min | Potency, µM (top dose mostly 57.5 µM), without a hit: top-dose activity change, negative = inhibition, hits mostly inhibitors | 340,000 compounds, 0.006% hits | AID 504937; further: potency means the concentration at half of the fitted maximal effect
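Fluorescence read-out (Ex 386 nm, Em 447 nm) after stopping the reaction at pH 10. Enzyme: ASM from human placenta; substrate HMU-PC0, 9 uM final; 60 min, 37 °C. Compound preincubation 10 min, ambient temperature.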
Vif-A3F inh = inhibitors of Vif-A3F interaction. Potency, µM (series often up to 46.1 µM), without a hit: at the highest dose activity, negative = active. HeLa A3F-eYFP + Vif (tagged APOBEC3F with the HIV-1 protein that degrades it), YFP fluorescence increase. 390,000 compounds, 0.2% hits; further: potency means the concentration at half of the fitted maximal effect; % of control where 0% means no effect; nearly all actives have a fitted effect of over 65% in size
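Fluorescence increase (Ex 488/Em 500-530) after overnight compound treatment at 37 deg C flags inhibition of Vif-driven A3F-eYFP loss in stable HeLa A3F-eYFP/Vif cells seeded overnight beforehand.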
PTAP TSG101 blk = blocks PTAP/TSG101 interaction to inhibit HIV-1 budding; Q99816; Fluorescence polarization, FITC-PTAP peptide / Tsg101 binding; Potency, µM (series often up to 115 µM), inactives show top-dose activity change, negative = inhibition, most hits filed as inhibitors; 340,000 tested, under 10 active; active means well fitted inhibition curve with a large enough effect in the main read-out, with a control signal flat, not every such curve was filed as active; inconclusive means small, poorly fitted or top-dose-only effect, or effect the other way, or a change in a side signal; inactive means no such curve, though single readings can be large or run the other way; further: potency means the concentration at half of the fitted maximal effect; % of control where 0% means no effect
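Fluorescence polarization binding of Tsg101 binding domain (10 uM final) to FITC-labeled PTAP peptide (50 nM final) in HEPES pH 7.5 buffer with NaCl, Tween 20, EDTA, TCEP. Compounds added before peptide; binding 20 min at RT.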
pAkt inh = Akt phosphorylation inhibition; Neuro2A IGF-stimulated pAkt S473 HTRF, 20 min; stronger effect = lower value; activity change, % for hits at 50 µM; 360,000 compounds, 0.32% hits; AID 651550; in the data active means activity change below about -80%; inconclusive means mostly about -51% to -80%; further: on the % scale 0 is the no-effect control and ±100 the full control effect
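Neuro2A cells in DMEM with 0.5% FBS, overnight at 37 deg C, given compound at single 50 µM final, then IGF (6 nM final) for 20 min at 37 deg C. Lysed; phospho-Akt Ser473 by HTRF after 24 h, 665/615 ratio.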
12-LOX inh = blocks human arachidonate 12S-lipoxygenase. 580,000 compounds, 1.1% hits. purified 12hLO, xylenol orange hydroperoxide absorbance. P18054. AID 1671190. Potency, µM (titrated, usually from 108 µM), for inactives: at the highest dose activity change, negative = inhibition, most hits filed as inhibitors; further: potency means the concentration at half of the fitted maximal effect; on the % scale 0 is the no-effect control and ±100 the full control effect
Target sequence (P18054 whole entry, looked up): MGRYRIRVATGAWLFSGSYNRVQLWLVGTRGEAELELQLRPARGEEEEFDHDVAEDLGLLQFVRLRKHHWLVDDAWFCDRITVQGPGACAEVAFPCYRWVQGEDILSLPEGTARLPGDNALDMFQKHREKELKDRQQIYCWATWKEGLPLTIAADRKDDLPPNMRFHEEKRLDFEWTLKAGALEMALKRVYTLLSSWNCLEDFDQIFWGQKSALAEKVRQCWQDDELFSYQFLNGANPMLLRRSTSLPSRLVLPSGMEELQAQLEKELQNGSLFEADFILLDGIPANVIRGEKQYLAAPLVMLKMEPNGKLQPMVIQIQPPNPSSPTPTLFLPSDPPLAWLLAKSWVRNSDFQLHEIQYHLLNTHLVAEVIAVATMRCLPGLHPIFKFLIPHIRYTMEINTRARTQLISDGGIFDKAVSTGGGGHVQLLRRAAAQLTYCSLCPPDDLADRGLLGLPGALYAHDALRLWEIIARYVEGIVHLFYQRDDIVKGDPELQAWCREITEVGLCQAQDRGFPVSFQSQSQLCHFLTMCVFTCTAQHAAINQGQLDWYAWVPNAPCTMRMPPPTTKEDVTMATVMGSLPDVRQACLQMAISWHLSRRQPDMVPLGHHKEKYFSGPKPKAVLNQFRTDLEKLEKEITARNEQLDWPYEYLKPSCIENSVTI
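Purified human 12hLO (150 nM final) in 25 mM Hepes, 0.01% Triton X-100, pH 7.0 was preincubated 15 min at room temperature with compound. Then 40 uM arachidonic acid was added, 30 min. Hydroperoxide was read by Fe-XO absorbance ratio 573/405 nm.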
Vif-APOBEC3G blk = inhibitors of Vif-APOBEC3G interaction | 410,000 compounds, 0.076% hits | Potency, µM (series often up to 46.1 µM), inactives show at the highest dose activity, negative = active, actives largely listed as inhibitors | HeLa A3G-eYFP + Vif (tagged APOBEC3G with the HIV-1 protein that degrades it), YFP fluorescence, overnight | AID 602310; further: potency means the concentration at half of the fitted maximal effect; on the % scale 0 is the no-effect control and ±100 the full control effect; nearly all actives have a fitted effect of over 60% in size
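Read-out is eYFP fluorescence (Ex 488/Em 500-530) from Vif-expressing HeLa A3G-eYFP cells; more signal means A3G escaped Vif-mediated degradation. Cells plated overnight, compound pinned in, incubated overnight at 37 deg C.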
Active calls of the source: *; i = inactive; u = inconclusive; x = no result given; ! = not active in a repeat; [ ] = another dose, or the depositor's remark. Unless noted, the call rests on the fitted dose curve; in most records, active means well fitted curve in the direction sought with a large enough effect; inconclusive means small, poorly fitted or top-dose-only effect, or another doubt; inactive means no such curve, though single readings can be large; an effect the other way counts as inactive or inconclusive.

SMILES | ASM inhibitor | Vif-A3F inh | PTAP TSG101 blk | pAkt inh | 12-LOX inh | Vif-APOBEC3G blk
CC1(C)C2CC=C(/C=N/NC(=S)Nc3ccc(SC(F)F)cc3)C1C2 (stereo not drawn) | x | x | x | x | 31.6µM* | x
COC(=O)C(C)Oc1ccc2c(C)c(-c3ccc(Cl)cc3)c(=O)oc2c1 (stereo not drawn) | x | x | x | x | 2.0% | x
c1ccc(-c2nn3c(Cn4cnc5ccccc54)nnc3s2)cc1 | -1.8% | 1.6% | -10.1% | i | 7.08µM*! | -3.2%
COc1cc(C(=O)Nc2sc(C(=O)N3CCOCC3)c(C)c2C#N)cc(OC)c1OC | 2.5% | 2.2% | -5.1% | -106.6%* | 430.9% | -0.7%
COc1ccc(NC(=O)c2ccc(Br)o2)cc1NC(=O)c1cccc(C)c1 | x | x | x | x | -19.2% | x
Cc1ccc(-c2nn(-c3ccccc3)cc2C=C2C(=O)CC(C)(C)CC2=O)cc1 | -8.6% | 5.3% | -6.2% | i | 7.94µM* | -1.2%
Cc1ccc(-n2nc3c(c2NC(=O)c2ccc(Br)o2)CSC3)c(C)c1 | 1.1% | 1.3% | x | i | 8.91µM* | -4.1%
CCn1c(SCc2ccc(F)cc2)nnc1C1CCN(S(=O)(=O)c2ccc(OC)cc2)CC1 | -0.8% | 0.7% | -8.3% | i | -11.2% | 0.3%
CCOC(=O)c1nnn(CC(=O)N2N=C(c3cc(C)ccc3C)CC2c2ccc(OC)cc2)c1C(=O)OCC (stereo not drawn) | -14.8% | 2.9% | -5.5% | i | -5.8% | -11.3%
CC(C)(C)OC(=O)N1CCCC1C(=O)NCc1ccc(Cl)cc1Cl (stereo not drawn) | x | x | x | x | 22.7% | x
Cc1ccc(NC(=S)NC2CCSc3ccccc32)cc1C (stereo not drawn) | -5.8% | u | -5.7% | i | 44.7µM* | 1.6%
COc1ccccc1COC(=O)N/C=C/c1ccco1 | -3.3% | u | -0.9% | i | 50.1µM* | -7.7%
CCS(=O)(=O)NCC1(COc2ccccc2)C[C@@H](O)[C@@H](O)C1 (stereo partly drawn) | x | x | x | x | 56.2µM* | x
Cc1nnc(N2C(=O)C(O)=C(C(=O)c3ccco3)C2c2cccc([N+](=O)[O-])c2)s1 (stereo not drawn) | -0.1% | 3.9% | x | i | u | 1.9%
Cc1ccc2nc(/C(C#N)=C/c3ccc(-c4ccc(F)cc4F)o3)[nH]c2c1 | x | u | x | x | u | 11.2µM*
COc1ccc(C2=CC(c3cc(OC)c(OC)c(OC)c3)NC(=S)N2)cc1 (stereo not drawn) | 12.4% | 1.8% | 1.0% | i | u | u
O=C(CSc1n[nH]c(-c2cc(Br)ccc2O)n1)N1CCOCC1 | x | x | x | x | -1.1% | x
NNCCc1ccccc1F | x | x | x | x | -43.9% | x
Nc1ccc2[nH]c(=S)[nH]c2c1 | -1.7% | -0.3% | -0.6% | i | u | 1.6%
O=C1CSC(=S)N1N=Cc1ccc(Cl)cc1Cl | 1.4% | 1.7% | -17.9% | i | 35.5µM* | 0.0%
CCOc1ccc(NC(=S)Nc2cc(C)[nH]n2)cc1 | -1.2% | -12.3% | -3.6% | i | 39.8µM* | -1.1%
Cc1ccc(Cl)cc1NC(=S)NCCSc1ccc(Cl)cc1 | x | x | x | x | 35.5µM* | x
O=C1Cc2c(-c3cccc(N4CCOCC4)c3)n[nH]c2CN1Cc1ccccn1 | x | x | x | x | 43.1%[176 µM] | x
O=C(NCc1ccccc1F)c1ccc2c(c1)CN(Cc1ccc(O)c(F)c1)CCO2 | x | x | x | x | -18.2% | x
Cc1ccc([S+](=O)([O-])N2CCc3nc(-c4ccc(Cl)cc4)nc(-c4ccccc4)c3C2)cc1 | x | x | x | x | -16.4% | x
Clc1ccc(SCCOCCN2CCCCCC2)cc1 | 3.0% | -0.9% | 1.7% | i | 0.562µM* | 2.5%
COc1ccc(C(CC(=O)N2CCCCC2)c2c(OC)cc(OC)c3c(-c4ccccc4)cc(=O)oc23)cc1 (stereo not drawn) | -2.0% | -1.9% | -7.3% | i | 39.8µM* | -3.6%
CCOC(=O)C1(Cc2ccccc2C(F)(F)F)CCN(Cc2ccccn2)CC1 | x | x | x | x | 15.8µM* | x
CCCc1nnc(NC(=O)Cn2ccc3c(Cl)cccc32)s1 | x | x | x | x | 3.2% | x

Screening data as filed in PubChem BioAssay.
